Out of some 38,000 compounds screened, about 1,200 (3.2%) showed an effect of 50% or more. The median lay at about -58%. This is one part of a sample in which strong results are shown more often than they occur.
Each molecule was assayed on Plasmodium falciparum (assay: Calibr Malaria Delayed Death Assay SOP). Conditions: concentration 4.99e-06 (unit not given; other assays of the set use mol/L).
Assay type: functional, organism-based
Parameters: scale not given: in the data most compounds retested in dose-response had high values
With `CC1CCCCN1c1nc2c(c(=O)[nH]1)CCN(Cc1ccccc1F)C2` (stereo unspecified) the “Percent Effect” value was 13.92%.
For `COCCO[C@H]1CCN(Cc2ccoc2)[C@H]1Cc1cccnc1`, the “Percent Effect” value was -10.51%.
In the case of `Cc1ccc(C(CNCc2cccnc2)N2CCOCC2)s1` (stereo unspecified), the “Percent Effect” value was -2.804%.
In the case of `COC(=O)N1CCCCC1C(=O)N1CCN(c2cccnc2)CC1` (stereo unspecified), the “Percent Effect” value was -94.01%.
`CCN(C(=O)CN1CCCC1c1ccc(F)cc1)c1ccccc1C` (stereo unspecified) was tested, and the “Percent Effect” value was -25.99%.
In the case of `CCN(C(=O)COC)C(c1ccc(Cl)cc1)c1ccccn1` (stereo unspecified), the “Percent Effect” value was -96.63%.
In the case of `CO[C@@H]1CCN(Cc2cccs2)[C@@H]2CN(Cc3ccncc3)C[C@@H]21.O=C(O)C(F)(F)F.O=C(O)C(F)(F)F.O=C(O)C(F)(F)F`, the “Percent Effect” value was 52.08%.
`O=C(O)C(F)(F)F.O=C(O)C(F)(F)F.c1coc(CN2CCCn3c(CN4CCOCC4)nnc3C2)c1` was tested, and the “Percent Effect” value was -56.94%.
With `CN1CC2(CCN(CC3CC3)CC2)COc2ccccc2S1(=O)=O.O=C(O)C(F)(F)F` the “Percent Effect” value was 52.41%.
In the case of `COCc1nc(N2CC[C@H](N(C)C)C2)c2cnn(C)c2n1`, the “Percent Effect” value was -79.09%.
With `Cc1ccc(-n2cc(CN3CCOCC(CN(C)C)C3)cn2)cc1C` (stereo unspecified) the “Percent Effect” value was 38.47%.
In the case of `CCn1cncc1C1CC(=O)Nc2c1c(C)nn2-c1ccc(C)cc1` (stereo unspecified), the “Percent Effect” value was -199.9%.
`CCc1ccccc1CN1CCN(Cc2ncc[nH]2)[C@H]2CS(=O)(=O)C[C@H]21` was tested, and the “Percent Effect” value was -62.66%.
`Cc1ncsc1-c1nnc(C2CCN(Cc3ccccc3Cl)CC2)o1` was tested, and the “Percent Effect” value was -108%.
For `CCc1cnc(N)nc1NC(C)c1ccc(C)c(C)c1` (stereo unspecified), the “Percent Effect” value was 72.97%.
With `Cc1cc(C)nc(CN(C)c2nc(C3CCCC3)nc3c2cnn3C)c1` the “Percent Effect” value was -50.46%.
`Cc1cccc2c1OCCCC2NCc1nnc2n1CCCCC2` (stereo unspecified) was tested, and the “Percent Effect” value was -75.07%.
In the case of `Cc1cc(CC(=O)NC2CCCN(c3ccccc3Cl)C2=O)n[nH]1` (stereo unspecified), the “Percent Effect” value was -141.2%.
`CC(C)C(C)NC(=O)Nc1cccc2c1CCN(S(C)(=O)=O)C2` (stereo unspecified) was tested, and the “Percent Effect” value was -62.13%.
With `CC(C)Nc1nc(N2CCCC2)nc2c1CCN(S(C)(=O)=O)CC2.O=C(O)C(F)(F)F.O=C(O)C(F)(F)F` the “Percent Effect” value was 51.48%.
`Cc1ncc(CN(C)C2CCCN(c3cccnn3)C2)s1` (stereo unspecified) was tested, and the “Percent Effect” value was -24.6%.
In the case of `Cc1nonc1OCCNC(=O)CCCc1ccc(Cl)cc1`, the “Percent Effect” value was -154.2%.
In the case of `Cc1cnn(CCNCc2csc(COc3ccccc3)n2)c1`, the “Percent Effect” value was 42.25%.
`Cc1cncc(C2CCCN(C(=O)c3cn(C)nc3C)C2)n1` (stereo unspecified) was tested, and the “Percent Effect” value was -35.12%.
For `Cc1nn(C)c(N2CCOCC2)c1CNCC1CCS(=O)(=O)C1` (stereo unspecified), the “Percent Effect” value was -69.07%.
For `CO[C@H]1CCN(Cc2cnn(C)c2)[C@@H]2CN(Cc3ccncc3)C[C@H]12.O=C(O)C(F)(F)F.O=C(O)C(F)(F)F.O=C(O)C(F)(F)F`, the “Percent Effect” value was -72.72%.
`CCCc1nc2c(c(C)c(C)n2CCN(C)C)c(N)c1CC` was tested, and the “Percent Effect” value was 89.53%.
`CN1C(Cn2cccn2)C[C@@H]2CN(Cc3cnn(C)c3)CC[C@@H]21` (stereo partly specified) was tested, and the “Percent Effect” value was -48.63%.
For `O=C(O)C(F)(F)F.O=C(O)C(F)(F)F.c1ccc(CN2C[C@H]3CCC[C@@]3(COCC3CC3)C2)nc1`, the “Percent Effect” value was -73.03%.
For `Cn1cccc1C(=O)N1Cc2c(CN3CCCCC3)nn(C)c2C1`, the “Percent Effect” value was -1.788%.
With `CC(C)Cc1cc(NC(=O)c2cc(Cl)c[nH]2)n(C)n1` the “Percent Effect” value was 10.73%.
`Cc1cc(C)n(CC(C)NC(=O)C2(c3ccc(F)cc3)CC2)n1` (stereo unspecified) was tested, and the “Percent Effect” value was -52.55%.
For `Cc1ccc(CN(C)C(=O)c2n[nH]c(N)c2-c2ccccc2)o1`, the “Percent Effect” value was -66.55%.
With `NC(=O)CNC1(c2ccc(Cl)cc2)CCCC1` the “Percent Effect” value was -116.4%.
For `Cc1cnc(C(NC(=O)NCc2nc(C3CC3)no2)C2CC2)s1` (stereo unspecified), the “Percent Effect” value was -34.97%.
For `CS(=O)(=O)Cc1ccccc1NCc1cc(Cl)ccc1Cl`, the “Percent Effect” value was -167.2%.
In the case of `CCOCc1nc2c(c(N3CCN4CCCC4C3)n1)CCNCC2` (stereo unspecified), the “Percent Effect” value was -33.92%.
In the case of `CN(C)C(=O)CN1CCC2(CC1)COc1ccccc1S(=O)(=O)N(C)C2.O=C(O)C(F)(F)F`, the “Percent Effect” value was -44.68%.
For `Cc1ccoc1C(=O)NC1CCN(Cc2ccccc2F)CC1`, the “Percent Effect” value was -117.1%.
`COCCN(C)C[C@@H]1CN(C(=O)c2ccc(O)c(C)c2)C[C@@H]1CO` was tested, and the “Percent Effect” value was -85.42%.
With `COC(=O)NCC(=O)N1CCCC1c1nc(-c2ccccc2F)c[nH]1` (stereo unspecified) the “Percent Effect” value was -22.14%.
`Cc1nc(C)c2c(n1)CCN(Cc1nccn1C)CC2.O=C(O)C(F)(F)F` was tested, and the “Percent Effect” value was -117.5%.
For `O=c1[nH]nc2c(S(=O)(=O)N3CCOCC3)cccn12`, the “Percent Effect” value was -183.8%.
For `Cc1ccc(C(CNCc2cccc3c2OCO3)N2CCOCC2)o1` (stereo unspecified), the “Percent Effect” value was 65.56%.
In the case of `Cc1ncsc1C(=O)NCCNc1ncccn1`, the “Percent Effect” value was -77.02%.
In the case of `COc1c(CNC2CCc3cc(F)ccc32)c(C(C)C)nn1C` (stereo unspecified), the “Percent Effect” value was 57.77%.
`O=C(CN(CC(O)c1ccc(F)cc1)C1CC1)Nc1cccnc1` (stereo unspecified) was tested, and the “Percent Effect” value was -24.09%.
In the case of `Cc1ccc([C@]2(O)CC[C@H]3CN(Cc4cccc(F)c4F)C[C@H]32)nc1.O=C(O)CC(O)(CC(=O)O)C(=O)O`, the “Percent Effect” value was 43.22%.
`O=S(=O)(Cc1ccccc1)NCc1ccco1` was tested, and the “Percent Effect” value was -115.6%.
With `COC1CCN(CCNC(=O)NC(C)c2ccc(F)c(F)c2)CC1` (stereo unspecified) the “Percent Effect” value was 45.3%.
In the case of `Nc1nc(CN2CCCC(Cn3cncn3)C2)nc2ccccc12` (stereo unspecified), the “Percent Effect” value was -138.6%.
In the case of `O=C(Cn1cc(C2CC2)nn1)N(Cc1ccco1)Cc1cccs1`, the “Percent Effect” value was -76.11%.
With `Cn1cnnc1CC1CCN(Cc2nn(C)c3cccc(Cl)c23)CC1` the “Percent Effect” value was -15.19%.
`COc1ccc(C(=O)Nc2ccc3ncn(C(C)C)c(=O)c3c2)cc1` was tested, and the “Percent Effect” value was 33.29%.
For `Cc1cc(C)cc(CN2C[C@H]3COC[C@H](N4CCN(C)CC4)[C@H]3C2)c1.O=C(O)C(F)(F)F.O=C(O)C(F)(F)F.O=C(O)C(F)(F)F`, the “Percent Effect” value was 93.63%.
`O=C1CC(N2CCN(c3ccc(F)cc3)CC2)C(=O)N1Cc1cccs1` (stereo unspecified) was tested, and the “Percent Effect” value was -39.99%.
`O=C(c1cccc2ncccc12)N1CCC(Nc2cccnn2)CC1` was tested, and the “Percent Effect” value was -119.6%.
With `Cc1nc(CCN)cc(N(C)Cc2nc3ccc(F)cc3[nH]2)n1` the “Percent Effect” value was -113.9%.
For `COC(=O)c1cc(OC)c(OC)cc1NCc1c(C)noc1C`, the “Percent Effect” value was -119.4%.
In the case of `Cc1ccnc(NC(=O)c2[nH]nc(C(C)C)c2Br)c1`, the “Percent Effect” value was 72.66%.
With `c1ccc(-c2nc3c(c(NCc4n[nH]c5c4CCC5)n2)CCNC3)cc1` the “Percent Effect” value was 89.28%.
`CCOc1c(F)cccc1C(=O)N(CC)C(C)c1cccnc1` (stereo unspecified) was tested, and the “Percent Effect” value was -44.59%.
For `CCSc1ccccc1C(=O)NCCN1CCC(c2cccs2)CC1`, the “Percent Effect” value was 28.22%.
For `CCn1c(C)cc(C(=O)Nc2ccccc2CN(C)C(C)=O)c1C`, the “Percent Effect” value was -65.04%.
`CCC(=O)Nc1cccc(OCC(=O)N(C)CCCC2CCCO2)c1` (stereo unspecified) was tested, and the “Percent Effect” value was -128%.
`O=C(N1CCOCC1)[C@@]12CCO[C@@H]1CCN(Cc1cccc(F)c1)C2.O=C(O)C(F)(F)F` was tested, and the “Percent Effect” value was -31.47%.
For `O=C(c1cnn[nH]1)N(CCCO)Cc1cccnc1`, the “Percent Effect” value was -126.7%.
With `COc1ccc(CNCc2cc(Br)c3c(c2)OCO3)cc1` the “Percent Effect” value was -51.11%.
In the case of `CCSc1nc2ccccc2c(=O)n1OCC(=O)OC`, the “Percent Effect” value was -35.88%.
With `NC(=O)c1cnc2n1CCN(C(=O)c1cccc(Cn3cccn3)c1)C2` the “Percent Effect” value was -26.24%.
For `COCCN1CCN(Cc2c(C)noc2C)Cc2ccc(C)nc21.O=C(O)C(F)(F)F.O=C(O)C(F)(F)F`, the “Percent Effect” value was -62.13%.
For `COCCc1noc(CN2CC(Cc3ccccc3)CC2=O)n1` (stereo unspecified), the “Percent Effect” value was -62.6%.
`CCN1CCn2cc(CNC(=O)c3cnn(C)c3)nc2C1.O=C(O)C(F)(F)F.O=C(O)C(F)(F)F` was tested, and the “Percent Effect” value was -97.9%.
In the case of `CN(Cc1ccc(N(C)C)cc1)C(=O)NCc1nnc2n1CCC2`, the “Percent Effect” value was -107.1%.
For `COCCN1CCC2(CC1)CC(NCc1cncn1C)c1ccccc12.O=C(O)C(F)(F)F.O=C(O)C(F)(F)F` (stereo unspecified), the “Percent Effect” value was -24.3%.
`COc1ccc(CCC(=O)NCCN2CCC(c3cccs3)CC2)cc1` was tested, and the “Percent Effect” value was 74.85%.
With `CCCn1ncc(CN2C[C@@H]3CCCN3C[C@@H]2Cc2ccccc2)c1C` the “Percent Effect” value was 62.1%.
`Cn1cccc1C(=O)N1CCc2onc(Cn3cccn3)c2C1` was tested, and the “Percent Effect” value was -37.04%.
In the case of `O=C(NCCc1nccs1)C(c1ccccc1)n1cnnn1` (stereo unspecified), the “Percent Effect” value was -126.4%.
`CC(C)c1nnc2n1CC(CNCc1cccnc1)CC2` (stereo unspecified) was tested, and the “Percent Effect” value was -95.11%.
`CCCNCc1cn(Cc2ccccc2)nc1-c1cccnc1.Cl` was tested, and the “Percent Effect” value was 57.61%.
For `CN1CCCN(c2nccc(-c3cncnc3C3CCCCC3)n2)CC1`, the “Percent Effect” value was 59.73%.
In the case of `Cc1sc(NS(=O)(=O)c2ccccc2)nc1C(=O)NC1CC1`, the “Percent Effect” value was -59.95%.
In the case of `CC(C)N1CCCCC1CCn1cnc2cc(C(F)(F)F)ccc2c1=O` (stereo unspecified), the “Percent Effect” value was -97.47%.
For `COc1ccccc1OCCNC1CCCN(Cc2noc(C)n2)C1` (stereo unspecified), the “Percent Effect” value was 19.3%.
`CN(C)C(=O)CCS(=O)(=O)Cc1cc(Cl)c2c(c1)OCO2` was tested, and the “Percent Effect” value was -99.04%.
In the case of `CN(C)CCN1CCC(CNCc2c[nH]nc2C(C)(C)C)CC1`, the “Percent Effect” value was -18.94%.
With `CCn1ccnc1CN1CCCC1c1c(C)nn(C)c1OC` (stereo unspecified) the “Percent Effect” value was -32.78%.
`COc1cc(CNCCn2ccnc2)cc2c1OCO2.Cl` was tested, and the “Percent Effect” value was -91.54%.
For `CCN1CCN(C[C@H]2CC[C@@H](Cc3ccc4c(c3)OCO4)O2)CC1`, the “Percent Effect” value was -22.56%.
In the case of `COCCOCC(=O)Nc1ccccc1F`, the “Percent Effect” value was -49.03%.
